Screening results deposited in PubChem BioAssay by National Center for Advancing Translational Sciences (NCATS).
Most compounds without a hit are left out; they make up all but 7.5% or so of the library.
B2AR arrestin = qHTS assay of beta-arrestin-biased ligands of beta2-adrenergic receptor | 0.02% of 330,000 active | beta-arrestin recruitment to beta2AR, cell-based reporter | Potency, µM (titrated, usually from 46.1 µM), for inactives: top-dose activation, most hits filed as activators | Beta-2 adrenergic receptor (Homo sapiens), P07550;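 also: potency is read from the fitted curve at half-maximal effect; 0% = DMSO controls and full agonism = EC100 isoproterenol or metaproterenol; nearly all actives have a fitted effect of over 65% in size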
TSHR antag = Antagonists of the Thyroid Stimulating Hormone Receptor: HTS campaign; TSHR-expressing cells, TSH-stimulated cAMP HTRF, 2 h; active compounds read low; Thyrotropin receptor (Homo sapiens), P16473; activity change, negative = inhibition, % at 11.5 µM; 0.2% of 330,000 active;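 active = activity change below a set negative limit, meaning inhibition stronger than a set level, cut at about -70% in these data; inconclusive = activity change between two set negative limits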
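Inhibition of cAMP made by TSHR-expressing cells under TSH stimulation (4nM final, EC80; 2 h, 37 deg C) is quantified with a one-step lysis HTRF kit, anti-cAMP cryptate versus cAMP-d2.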
Gal4-VP16 FLuc = VP16 counterscreen qHTS for inhibitors of ROR gamma transcriptional activity; Drosophila S2 Gal4-VP16 UAS-luciferase, luminescence, 20 h; Potency, µM (series often up to 53.6 µM), for inactives: top-dose activity, negative = inhibition, most hits filed as inhibitors; 3.5% of 310,000 active;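 also: Gal4-VP16 expression switched on by copper sulfate through the metallothionein promoter; potency is read from the fitted curve at half-maximal effect; nearly all actives have a fitted effect of over 50% in size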
ELG1 repair inh = qHTS screen for small molecules that inhibit ELG1-dependent DNA repair in human embryonic kidney (HEK293T) cells expressing luciferase-tagged ELG1. HEK293T ELG1-luciferase reporter, luminescence, 16 h; DNA damage induced by 5-fluorouridine. Potency, µM (series often up to 46.1 µM), for inactives: top-dose activity change, negative = inhibition, actives largely listed as inhibitors. 2.3% of 330,000 active. AID 504467, 2011; also: potency is read from the fitted curve at half-maximal effect; nearly all actives have a fitted effect of over 55% in size
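Luminescence from the luciferase reporter, measured 30 min after ONE-Glo reagent at room temperature, was the read-out. Beforehand, 2,000 cells per well were exposed for 16 hr at 37 °C to 5-fluorouridine together with compound or vehicle.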
RORgamma inh = qHTS for inhibitors of ROR gamma transcriptional activity. Potency, µM (doses to about 53.6 µM), without a hit: top-dose activity change, negative = inhibition, actives largely listed as inhibitors. Drosophila S2 Gal4-RORgamma UAS-luciferase reporter, 20 h. 5.4% of 310,000 active. AID 2551, 2010; also: potency is read from the fitted curve at half-maximal effect; nearly all actives have a fitted effect of over 60% in size
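Stable Schneider cell line, Gal4 DNA-binding domain fused to ROR gamma, UAS-luciferase. Cmpd 1 hr RT → CuSO4 700 uM final → 20 hr RT → luciferase reagent 10 min → luminescence.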
An asterisk follows results filed as active; ? = inconclusive; . = not tested or not shown; [ ] = another dose, or the depositor's remark. Unless noted, calls follow the shape of the dose curve; as a rule, active = well fitted curve in the direction sought with a large enough effect; inconclusive = small, poorly fitted or top-dose-only effect, or another doubt; inactive = no such curve, though single readings can be large; an effect the other way counts as inactive or inconclusive. Unless noted, % is scaled to controls: 0 for no effect and ±100 for the full control effect.

SMILES	B2AR arrestin	TSHR antag	Gal4-VP16 FLuc	ELG1 repair inh	RORgamma inh
Cc1ccccc1-n1c(Cc2cccs2)n[nH]c1=S	0%	-15	?	15%	1.4µM*
CC[C@@]1(O)C(=O)COc2c1cc1n(c2=O)Cc2c-1nc1cccc(C(C)C)c1c2[Si](C)(C)C	.	.	?	.	-43%
Cc1ccc(-n2nnnc2SCc2nc3sc(C)c(C)c3c(=O)[nH]2)cc1	-1%	-5	?	-1%	11µM*
COc1ccc(/C=N/NC(N)=S)cc1OC(=O)c1ccccc1	3%	-16	?	?	13µM*
CC1CCN(C(=S)SCc2nc(N)nc(Nc3ccccc3)n2)CC1	-1%	-2	6%	?	-65%
O=S(=O)(c1ccc(Cl)cc1)N1CCN(Cc2ccc(O)c3ncccc23)CC1	0%	-5	2.8µM*	?	1µM*
COc1cc(OC)cc(C(=O)NCc2n[nH]c(=S)n2-c2ccccc2)c1	0%	45	3%	9%	26%
O=C(CSc1nnc(C2COc3ccccc3O2)o1)Nc1nccs1 (stereo unspecified)	0%	1	22µM*	4%	?
CC(OC(=O)CCC(=O)c1cccs1)C(=O)NC1CCCCC1C (stereo unspecified)	0%	30	.	16%	.
O=C(N/N=C/c1ccco1)c1cc(-c2ccc3ccccc3c2)n[nH]1	0%	-14	?	-3%	?
Cc1ccc(Nc2nnc(SCC(=O)Nc3ccccc3[N+](=O)[O-])s2)cc1	1%	-13	-15%	-6%	?
COc1ccc(Nc2nc(N)c([N+](=O)[O-])c(N3CCOCC3)n2)cc1	0%	-5	-5%	0%	46%
CC(C)N1C(=S)N(Cc2ccco2)C(=O)C1CC(=O)Nc1ccccc1 (stereo unspecified)	0%	-4	-8%	?	18µM*
O=C(CNC(=O)c1ccc(OC(F)F)cc1)Nc1cccc(S(=O)(=O)N2CCCC2)c1	0%	14	.	-1%	.
C[N+]1(C)CCc2cc3c(cc2[C@@H]1[C@@H]1C(=O)Oc2c1ccc1c2OCO1)OCO3	.	.	0%	.	6%
O=C(CNS(=O)(=O)c1ccc(Cl)cc1)N1CCN(c2ccc(F)cc2)CC1	0%	14	.	23µM*	.
O=[N+]([O-])c1ccc(N/N=C/c2cn(Cc3ccc(F)cc3)c3ccccc23)nc1	-1%	19	6.3µM*	-5%	?
COc1ccc(/C=N/n2cnc3c([nH]c4ccc(F)cc43)c2=O)cc1CN1CCCC1	-1%	2	11µM*	-1%	-80%
O=C(C1CCN(S(=O)(=O)Cc2ccccc2)CC1)N1CCN(c2ncccn2)CC1	0%	0	-5%	-1%	-1%
CC1=C[C@@H](O)CC(C)(C)[C@@H]1/C=C/C(C)=C/C=C/C(C)=C/C=C/C=C(C)/C=C/C=C(C)/C=C/C1=C(C)C[C@H](O)CC1(C)C	.	.	-20%	.	-10%
Cc1cc2c(cc1S(=O)(=O)NCCc1ccc(Cl)cc1)OCC(=O)N2	0%	4	0%	-22%	4%
CC(C)c1c(C(=O)Nc2ccccc2)c(-c2ccccc2)c(-c2ccc(F)cc2)n1CC[C@@H](O)C[C@@H](O)CC(=O)O	.	.	-2%	.	47%
Cc1ccc(NC(=O)N2CCc3ccccc32)cc1	0%	1	10µM*	?	?
COc1cc([N+](=O)[O-])cc(/C=N/NC(=O)Cn2nccc2C)c1O	0%	-7	?	-17%	3.5µM*
Cc1ccccc1Nc1oc(-c2ccccc2)nc1-c1ccccc1	.	.	-8%	.	14%
SMILES	B2AR arrestin	TSHR antag	Gal4-VP16 FLuc	ELG1 repair inh	RORgamma inh
CSc1ccc(/C=C/C(=O)N2CCN(c3ccccn3)CC2)cc1	-1%	-12	-27%	1%	13µM*
Cc1ccc(O)c(-c2cc(-c3ccccc3F)[nH]n2)c1	0%	-15	?	?	?
C=CCNC(=S)N(CC)c1cccc2ccccc12	0%	-12	?	1%	7.1µM*
O=C(Nc1ccc(Cl)cc1)c1cccc(NC2=NC3CS(=O)(=O)CC3S2)c1 (stereo unspecified)	0%	-3	-1%	2%	15%
CCN1C(=O)[C@H]2[C@H]3[C@H](O)[C@H](O)C/C(=N/O[C@@H]4O[C@@H](COC(C)=O)[C@@H](OC(C)=O)[C@@H](OC(C)=O)[C@H]4OC(C)=O)[C@H]3CC[C@@H]2C1=O	.	.	2%[10 µM]	.	6%[10 µM]
COc1ccc(CNc2ncnc3ccc(-c4ccccc4CN(C)C)cc23)c(OC)c1	.	.	-11%	.	-10%
Cc1cc(C)c(S(=O)(=O)N2CCN(C(=O)c3cc4ccccc4oc3=O)CC2)c(C)c1	-2%	6	.	?	.
C=C(C)CNC(=S)Nc1cccc(N)n1	0%	-1	?	11%	2.8µM*
CCNc1nc(NC(C)CC)nc(ON=C(C)C)n1 (stereo unspecified)	?	5	-20%	9%	14µM*
N/N=C(\Cc1cscn1)c1ccc(O)cc1O	0%	-4	-9%	23µM*	11%
COc1ccc(-c2cc(C(=O)N3CCN(c4ncccn4)CC3)c3ccccc3n2)c(OC)c1	0%	-3	3%	9.2µM*	-2%
CCCc1c(C)nc2ccccc2c1SCCC#N	-1%	11	-4%	23µM*	-4%
O=C(CCN1C(=O)C2C3C=CC(C3)C2C1=O)N1CCN(c2ccccn2)CC1 (stereo unspecified)	-1%	-3	-5%	2%	-18%
CN1CCN(c2ncc3nc(-c4ccc(F)cc4)c(=O)n(C4CC4)c3n2)CC1	.	.	-2%	.	-24%
COc1ccccc1OCC(=O)Nc1cc(C(F)(F)F)ccc1-n1cncn1	0%	-12	.	-13%	.
CC1C/C(=C\c2cccnc2)C(=O)/C(=C/c2cccnc2)C1 (stereo unspecified)	-1%	-6	0.63µM*	2.1µM*	1.1µM*
CCc1c(C)[nH]n(-c2nc(-c3ccccc3)cs2)c1=O	0%	-5	?	6%	?
S=c1[nH]nc(-c2ccccn2)n1/N=C/c1ccc(Cl)c(Cl)c1	0%	-5	-23%	-5%	7.1µM*
Cc1ccc2nc(-c3ccncc3)cc(C(=O)NCCc3ccc(F)cc3)c2c1	0%	-2	-11%	11%	-32%
CCN(CC(=O)Nc1ccc2c(c1)OCCO2)C(=O)c1cccc(OCC(C)C)c1	-1%	12	-2%	3%	7%
COC(=O)CCS(=O)(=O)c1nc(-c2ccccc2)cc(C(F)(F)F)n1	0%	-36	5.6µM*	?	7.1µM*
O=C(CCCN1C(=O)/C(=C\c2ccco2)SC1=S)Nc1ccc(O)cc1C(=O)O	0%	2	14µM*	0%	11µM*
C(=N\Nc1nc(N2CCCC2)nc(N2CCCC2)n1)/c1ccccc1OCc1ccccc1	0%	13	-21%	?	2.8µM*
O=C(N/N=C/c1cccc(OC2CSC2)c1)c1ccccc1O	0%	0	0%	?	13µM*
O=C(O)c1ccc(N[C@@H]2OC[C@@H](O)[C@@H](O)[C@@H]2O)cc1	.	.	-2%	.	-10%
O=C(Nc1ccc(Cl)cc1)c1cccnc1N1CCCCC1	0%	-17	10%	-2%	0%
C/C(=N\NC(=O)c1ccc(F)cc1)c1ccc(N2CCOCC2)cc1	0%	2	-3%	?	-21%
Fc1ccc(Nc2nc(N/N=C/c3ccco3)nc(N3CCCCC3)n2)cc1	0%	0	5µM*	?	2.8µM*
CCOc1ccc(C(=O)NC(=S)N(Cc2ccccc2)Cc2ccccc2)cc1	-1%	0	0.79µM*	-28%	0.28µM*
